# In PubChem BioAssay AID504652 (National Center for Advancing Translational Sciences (NCATS), 2011):
# The campaign covered roughly 360,000 compounds. About 11,000 (3.1%) were called active. Cut-off read from the data, not from the text of the source: active = activity change below about -30%; inactive = the rest. The sample as a whole holds a higher share of actives than the screen did. Square brackets hold non-standard residues; d marks the D form. Peptide text beside a SMILES is read from it. * marks the point of attachment. PhAc = O=C(Cc1ccccc1)*
# Molecular target: D(1A) dopamine receptor (Homo sapiens) (UniProt P21728)
# Sequence (P21728 whole entry, looked up): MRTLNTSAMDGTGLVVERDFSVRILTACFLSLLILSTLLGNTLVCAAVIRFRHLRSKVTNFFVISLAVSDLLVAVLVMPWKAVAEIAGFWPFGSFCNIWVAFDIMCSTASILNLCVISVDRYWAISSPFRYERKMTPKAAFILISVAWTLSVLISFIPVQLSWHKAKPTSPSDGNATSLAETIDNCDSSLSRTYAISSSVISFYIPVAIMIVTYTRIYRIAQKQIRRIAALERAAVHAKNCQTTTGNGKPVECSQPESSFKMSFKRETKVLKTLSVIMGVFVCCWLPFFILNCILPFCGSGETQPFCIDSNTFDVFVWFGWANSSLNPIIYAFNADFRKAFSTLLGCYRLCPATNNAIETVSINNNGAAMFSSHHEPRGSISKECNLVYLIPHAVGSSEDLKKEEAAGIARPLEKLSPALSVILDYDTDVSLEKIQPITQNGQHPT
# Assay: Antagonist of Human D 1 Dopamine Receptor: qHTS
# Conditions: HEK293 TREx D1 cells, calcium flux, dopamine EC80; at 10 µM; hits give low values
# Method in brief: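 Using tetracycline-induced force-coupled D1 Hek293 cells and a calcium dye, signals were followed for 180 s after compound, then for 180 s after EC80 dopamine, to detect inhibitors.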
# % is set by controls: 0 for no effect and ±100 for the full control effect.
row,Structure (SMILES),"activity change, negative = inhibition"
1,Cc1ccc(C(=O)c2ccc(N3CCN(C)CC3)c([N+](=O)[O-])c2)cc1,-41.9% (active)
2,O=c1onc(-c2c(F)cccc2F)n1-c1ccccc1Cl,-36.4% (active)
3,Cc1ccc(CN(C(=O)COc2ccc(Cl)cc2C)C2CCS(=O)(=O)C2)o1 (centres undefined),-2.94% (inactive)
4,Cc1ccccc1CS(=O)(=O)CC1Nc2ccc(C(=O)NCc3ccc(Cl)cc3)cc2NC1=O (centres undefined),-8.08% (inactive)
5,COc1cc2c(cc1OC)C(COc1ccc(F)cc1)N(C(=O)c1ccccc1F)CC2 (centres undefined),1.87% (inactive)
6,COc1ccc(CNC(=O)Cn2nnc(-c3ccccc3F)n2)cc1,7.31% (inactive)
7,CCc1ccc2ncc3c(-c4ccc(C)cc4)nn(CC(=O)NCc4ccccc4)c3c2c1,-13.5% (inactive)
8,CC(C)C[C@H](NC(=O)C1CCC(CNC(=O)[C@@H]2CCCN2C(=O)OC(C)(C)C)CC1)C(=O)O (some centres undefined),-1.98% (inactive)
9,Cc1ccc(S(=O)(=O)NCc2nc3nc(C)cc(C)n3n2)cc1,-1.58% (inactive)
10,O=C(Cn1c(=O)n(-c2ccc(F)cc2)c(=O)c2sccc21)Nc1cccc(C(F)(F)F)c1,10.9% (inactive)
11,Cc1ccc(Cl)cc1NC(=O)CSc1nc2ccccc2nc1Cc1ccccc1,3.51% (inactive)
12,CCc1cccc(C)c1Nc1c(-c2ccc(N(C)C)cc2)nc2ncccn12,6.48% (inactive)
13,CC(Nc1nc(C(F)(F)F)nc2ccccc12)c1cccs1 (centres undefined),-20.1% (inactive)
14,O=C(c1ccco1)N1CCN(C(=O)C2CC(c3ccc(Cl)c(Cl)c3)=NO2)CC1 (centres undefined),-36.7% (active)
15,O=S(=O)(c1ccc(Br)cc1)N1CCC(c2nc3ccccc3[nH]2)CC1,-31.8% (active)
16,O=C(CSc1nnc(-c2cccnc2)n1Cc1ccco1)c1ccc(Cl)c(Cl)c1,18.2% (inactive)
17,CNc1ccc(-c2nc(-c3ccco3)no2)cc1[N+](=O)[O-],-31.8% (active)
18,CSc1nc(=O)c2c(n1C)NC(=O)CC2c1ccccc1OC(C)C (centres undefined),2.77% (inactive)
19,C#CCOCCOCCOCCNc1nc(N2CCN(C(=O)C(Cc3ccc(O)cc3)n3cc(C(N)CC(C)C)nn3)CC2)nc(N2CCN(C(=O)C(Cc3ccc(O)cc3)n3cc(C(N)C(C)CC)nn3)CC2)n1 (centres undefined),-10.5% (inactive)
20,Cn1c(=O)sc2cc(NS(=O)(=O)c3ccc(C(C)(C)C)cc3)ccc21,6.14% (inactive)

row,Structure (SMILES),"activity change, negative = inhibition"
1,COc1cccc(-c2cccc(NC(=O)C3CCN(C4CCC4)CC3)c2)c1,30.7% (inactive)
2,COc1ccc(CCNC(=O)Cn2c(=O)n(-c3ccccc3)c(=O)c3c(C)c(C)sc32)cc1OC,2.12% (inactive)
3,COc1cc(Cl)c(C)cc1Nc1nnc(-n2nc(C)cc2C)c2ccccc12,-5.89% (inactive)
4,CC(C)CCNC(=O)CCNS(=O)(=O)c1ccc(Cl)cc1,-17.7% (inactive)
5,Cc1ccc(Nc2nnc(SC(C)C(=O)NC3CC3)s2)cc1 (centres undefined),-6.59% (inactive)
6,Cc1cc(C(=O)N/N=C/c2ccc(O)c([N+](=O)[O-])c2)c(C)n1-c1ccc(F)cc1,-30% (active)
7,CC1CN(C(=O)N2CCC(C(=O)NCc3cccs3)CC2)c2ccccc2O1 (centres undefined),-3.92% (inactive)
8,CCN(CC)CCC(c1cc(OC)c(OC)c(OC)c1)c1c(OC)cc(OC)c2c(-c3ccccc3)cc(=O)oc12 (centres undefined),18.1% (inactive)
9,CCn1cc(C(=O)OCC(=O)Nc2cc(C)cc(C)c2)c(=O)c2ccc(C)nc21,7.91% (inactive)
10,O=C(CO/N=C/c1ccc(OC(F)F)cc1)NCc1ccc(F)cc1,-6.98% (inactive)
11,CC(C)C(=O)Nc1cccc(C(=O)Nc2ccc3c(c2)OCO3)c1,-43.1% (active)
12,Cc1cccc(NC(=S)NCCc2ccc(Cl)cc2)c1C,-8.27% (inactive)
13,CCOC(=O)c1cc(-c2ccccc2)n(CCC(=O)Nc2ccccc2CC)c1C,-5.19% (inactive)
14,CCOc1cccc(CNC(=O)c2ccc(N3CCCC3)c(NC(=O)Nc3ccccc3CC)c2)c1,4.78% (inactive)
15,Cc1oc2ncnc(N3CCCCC3)c2c1C(=O)N1CCN(c2cccc(Cl)c2)CC1,-0.886% (inactive)
16,O=C(NC1(C(F)(F)F)N=C(c2ccccc2)N(C2CCCCC2)C1=O)c1ccccc1F (centres undefined),-5.87% (inactive)
17,COc1ccc(NC(=O)CSc2nc3ccccc3[nH]2)cc1,7.52% (inactive)
18,COc1ccc(CCN2C(=O)N(c3cccc(OC)c3)C(=O)C2CC(=O)Nc2ccccc2)cc1 (centres undefined),-1.1% (inactive)
19,CC(C)c1ccc(NC(=O)c2ccc3c(O)c(S(=O)(=O)c4ccccc4)c(=O)[nH]c3c2)cc1,-2.13% (inactive)
20,Cc1nc(N2CCOCC2)sc1C(=O)NN,7.42% (inactive)

row,Structure (SMILES),"activity change, negative = inhibition"
1,Cc1cc(O)c(C(c2ccccc2)N2CCN(c3ccccc3F)CC2)c(=O)n1Cc1ccco1 (centres undefined),-28.1% (inactive)
2,CCN(CC)c1nc(-c2ccccc2)cc(C(F)(F)F)c1C#N,-72.6% (active)
3,CCc1ccc(NC(=O)N2CCN(C(=O)c3nsc4ccccc34)CC2)cc1,-22.5% (inactive)
4,CCOC(=O)c1cc2c(=O)n3ccccc3nc2n(CC2CCCO2)c1=NC(=O)c1ccc(C(C)(C)C)cc1 (centres undefined),-30.2% (active)
5,Brc1cccc(-c2nnc3n2CCC3)c1,4.2% (inactive)
6,CCOC(=O)c1[nH]c2ccc(OC)cc2c1NC(=O)N1CCOCC1,-7.34% (inactive)
7,CCc1ccc(-n2nnc(-c3nc(-c4ccccc4)no3)c2C)cc1,-9.23% (inactive)
8,O=C(CCCc1ccccc1)NCc1ccccc1,-7.61% (inactive)
9,Cc1oc2ncn(CC(C)C)c(=O)c2c1C(=O)N1CCN(c2ccccc2F)CC1,-5.83% (inactive)
10,O=C(CCC(=O)N1CC2CCCN2c2ccccc21)NCc1ccccc1Cl (centres undefined),-15.4% (inactive)
11,COc1ccccc1C(=O)Nc1c(C(=O)Nc2ccc(C)cc2)oc2ccccc12,2.57% (inactive)
12,CC(C)c1ccc(C2C(C(=O)c3ccco3)=C(O)C(=O)N2CC2CCCO2)cc1 (centres undefined),-6.37% (inactive)
13,NC(=O)C[C@@H]1NC(=O)CNC(=O)c2cc([N+](=O)[O-])cc(I)c2NCCC(C(N)=O)NC1=O (some centres undefined),-30.2% (active)
14,CCCCC12CN3CC(C)(CN(C1)C3c1ccc(O)c(OC)c1)C2=O (centres undefined),3.82% (inactive)
15,CCOc1c2ccc(C(=O)NCc3ccc4c(c3)OCO4)cc2nn1C,3.09% (inactive)
16,Cc1ccc2nc(COc3cccc(NC(=O)c4cccc(Cl)c4)c3)cc(=O)n2c1,3.14% (inactive)
17,Cc1cc(OC(C)C(=O)Nc2sc3c(c2C(N)=O)CCCC3)ccc1Cl (centres undefined),3.29% (inactive)
18,CC(C)C[C@@H](NC(=O)[C@H]1CCCN1C(=O)Cc1ccccc1)C(N)=O (PhAc-[dP]-[dL]-NH2),30% (inactive)
19,O=C(O)CS/C(=C\c1ccc(F)cc1)c1nc2ccccc2s1,-33.3% (active)
